Bioassay records from PubChem BioAssay.
Only some compounds are listed: those with a hit (about 1.2% of all), similar ones and a draw of the others.
RGS16-Gao HTS: RGS16-Galphao interaction regulator (human); O15492+P09471; bead-based flow cytometry RGS16-Galphao binding, fluorescence; actives lie on both sides; binding response (% of control), % at 10 µM; 0.38% of 220,000 active;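 note: Galphao activated by GDP with aluminum fluoride before binding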
GSH bead fluor: GSH bead compound fluorescence profile. GSH beads flow cytometry, compound fluorescence 488/530 nm; stronger effect = higher value. fluorescence (KMESF) at 10 µM. 0.25% of 190,000 active; in the data active = fluorescence above about 89;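 note: glutathione beads carrying GST-tagged Bcl family fusion proteins plus one bare bead set; values are compound well signal with DMSO vehicle wells as background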
Avidin bead fluor: avidin bead compound fluorescence profile. Avidin beads, compound fluorescence 488/530 nm, flow cytometry; stronger effect = higher value. AID 1775. 0.38% of 220,000 active. fluorescence (KMESF) at 10 µM; in the data active = fluorescence above about 47
RGS8-Gao: modulates binding of RGS8 to human Galphao. multiplexed bead flow cytometry; actives lie on both sides. response (percent of control binding), % at 10 µM. 0.34% of 220,000 active. AID 1423; in the data active = response below about 60% or above about 140%; inactive = in between;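 note: Galphao activated as the GDP aluminium fluoride complex binding bead-coupled RGS8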
Target sequence (P09471 whole entry, looked up): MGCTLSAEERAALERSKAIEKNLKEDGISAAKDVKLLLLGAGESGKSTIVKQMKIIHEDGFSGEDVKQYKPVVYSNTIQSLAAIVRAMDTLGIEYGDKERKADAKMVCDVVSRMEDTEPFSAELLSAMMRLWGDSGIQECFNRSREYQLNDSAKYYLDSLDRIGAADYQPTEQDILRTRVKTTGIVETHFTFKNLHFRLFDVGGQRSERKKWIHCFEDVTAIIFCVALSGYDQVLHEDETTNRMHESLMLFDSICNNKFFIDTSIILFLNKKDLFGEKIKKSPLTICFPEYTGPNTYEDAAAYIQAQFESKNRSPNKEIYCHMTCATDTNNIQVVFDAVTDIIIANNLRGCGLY
RGS4-Gao reg: human RGS4-Galphao interaction regulation; P09471; 0.33% of 220,000 active; AID 1415; binding response (% of control), % at 10 µM; Multiplexed bead flow cytometry, RGS4-Galphao binding; actives lie on both sides; in the data active = binding response below about 49% or above about 150%; inactive = in between;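 note: fluorescent Galphao activated with aluminum fluoride binding bead-coupled RGS4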
RGS7-Gao reg: regulators of human RGS7-Galphao interaction | P09471 | AID 1439 | Multiplexed bead flow cytometry, RGS7-Galphao binding; actives lie on both sides | 0.35% of 220,000 active | binding response (% of control), % at 10 µM; in the data active = binding response below about 49% or above about 150%; inconclusive = no clear call, values can overlap the other calls; inactive = in between;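 note: fluorescent Galphao held in activated GDP-AlF4 state binding bead-coupled RGS7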
RGS4-Gao HTS: RGS4-Galphao interaction regulator (human) | shares compounds with RGS16-Gao HTS | AID 1504 | RGS4–Galpha-o binding response, % at 10 µM | multiplexed bead flow cytometry, RGS–Galpha-o binding | 99% of 1,600 active;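 note: fluorescently labeled Galpha-o bound to GDP with aluminium fluoride binding biotinylated RGS beads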
Avidin counter: biotin-avidin bead binding disruption counter-screen. shares compounds with RGS16-Gao HTS. streptavidin beads, fluorescein-biotin binding, flow cytometry. inhibition, % at 10 µM. 1,700 tested, under 10 active. AID 1783;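 active = inhibition above 50%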;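 note: median green fluorescence of gated singlet beads compared with DMSO control wells; 0% = DMSO wells and 100% = complete loss of bead fluorescence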
RGS8-Gao single: confirmation of regulators of human RGS8-Galphao interaction; shares compounds with RGS16-Gao HTS; bead-based flow cytometry RGS8-Galphao binding, fluorescence; actives lie on both sides; binding response (% of control), % at 10 µM; 3% of 1,700 active; in the data active = binding response below about 72% or above about 130%; inactive = in between;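 note: Galphao activated as GDP AlF4 complex before binding bead RGS8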
RGS7-Gao single: RGS7-Galphao interaction regulation, single point confirmation | shares compounds with RGS16-Gao HTS | bead-based flow cytometry RGS7-Galphao binding; actives lie on both sides | response (percent of control binding), % at 10 µM | 7.8% of 1,700 active; in the data active = response below about 75% or above about 130%; inactive = in between;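 note: fluorescent Galphao activated with GDP and aluminum fluoride binding bead-coupled RGS7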
RGS16-Gao conf: confirmation of regulators of human RGS16-Galphao interaction. shares compounds with RGS16-Gao HTS. bead-based flow cytometry, RGS16-Galphao binding; actives lie on both sides. response (% of control binding), % at 10 µM. 4% of 1,700 active. AID 1838; in the data active = response below about 74% or above about 130%; inactive = in between;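 note: Galphao activated as the GDP aluminium fluoride complex binding bead-coupled RGS16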
RGS4-Gao confirm: RGS4-Galphao interaction regulation, single point confirmation; RGS4-Galphao binding, multiplexed bead flow cytometry; actives lie on both sides; 4% of 1,700 active; binding response (% of control), % at 10 µM; AID 1840; shares compounds with RGS16-Gao HTS; in the data active = binding response below about 74% or above about 130%; inactive = in between
RGS19-Gao single: confirmation of regulators of human RGS19-Galphao interaction; shares compounds with RGS16-Gao HTS; AID 1841; bead-based flow cytometry RGS19-Galphao binding; actives lie on both sides; response (percent of control binding), % at 10 µM; 5% of 1,700 active; in the data active = response below about 50% or above about 160%; inactive = in between;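 note: 100% = no compound control and 0% = blank background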
Target sequence (P09471 whole entry, looked up): as above
Target sequence (P49795 whole entry, looked up): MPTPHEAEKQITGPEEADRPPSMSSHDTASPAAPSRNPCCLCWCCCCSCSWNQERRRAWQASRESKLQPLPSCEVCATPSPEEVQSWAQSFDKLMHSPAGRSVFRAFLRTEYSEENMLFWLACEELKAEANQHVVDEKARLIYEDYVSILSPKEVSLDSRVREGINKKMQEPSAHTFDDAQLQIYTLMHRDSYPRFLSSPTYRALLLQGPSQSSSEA
Numbers without * were called inactive; u = inconclusive; x = no result given; [ ] = remark or other dose. Unless noted, the rule behind the calls is not given here.

SMILES	RGS16-Gao HTS	GSH bead fluor	Avidin bead fluor	RGS8-Gao	RGS4-Gao reg	RGS7-Gao reg	RGS4-Gao HTS	Avidin counter	RGS8-Gao single	RGS7-Gao single	RGS16-Gao conf	RGS4-Gao confirm	RGS19-Gao single
Cc1cc(C)c2c(=O)n(CC(=O)N3CCC(N4CCCCC4)CC3)sc2n1	64	16	3	82	92	117	x	x	x	x	x	x	x
CC(C)C(c1nnnn1Cc1ccc(F)cc1)N1CCN(c2ccc(O)cc2)CC1 (configuration not stated)	102	10	20	95	99	102	x	x	x	x	x	x	x
Cc1ccccc1-n1c(SCC(=O)c2c(N)n(C)c(=O)n(C)c2=O)nc2sc3c(c2c1=O)CCCC3	22*	10	1	68	88	89	88*	3	103	106	105	103	93
N#Cc1ccc(/C=N/N=C(N)N)cc1	244*[activator]	35	112*	115	220*[activator]	179*[activator]	x	2	103	101	96	101	63
O=C(O)c1ccc(Sc2nnc(-c3cccc(Br)c3)o2)c([N+](=O)[O-])c1	104.5	4	8	103.1	103.9	100.6	x	x	x	x	x	x	x
CCOC(=O)C1(CCOc2ccccc2)CCN(Cc2ccc(-n3cccn3)cc2)CC1	98	9	9	100	98	99	x	x	x	x	x	x	x
COc1ccc2nc(NC(=O)C(NS(=O)(=O)c3cccc4nsnc34)C(C)C)sc2c1 (configuration not stated)	104	19	8	101	98	98	x	x	x	x	x	x	x
CCC(CC)C(=O)NCCc1ccc(OC)c(OC)c1	102.8	10	35	100.8	102.1	101.1	x	x	x	x	x	x	x
CCN1/C(=C/C=C/c2oc3ccc4ccccc4c3[n+]2CC)Oc2ccc3ccccc3c21	369*[activator]	205*	59*	126	539*[activator]	616*[activator]	x	-1	127*[activator]	526*[activator]	264*[activator]	431*[activator]	458*[activator]
COc1ccc2c(CC(=O)OCC(=O)c3ccc(F)cc3)coc2c1	105	29	102*	99	113	181*[activator]	113*	-1	102	103	102	105	121
C[C@]12CCC3c4ccc(OCC(=O)O)cc4CCC3C1CCC2=O (some centres not stated)	102.0	x	8	103.0	100.3	u	x	x	x	x	x	x	x
COC(=O)c1c(C(=O)NCc2ccccc2)ncn1CC(O)COc1ccccc1 (configuration not stated)	-175*	15	9	96	58	86	58*	0	83	74*	80	79	75
CNC(=O)c1c(NC(=O)c2cccc(N3C(=O)CCC3=O)c2)sc2c1CCC2	-3.7*	x	-1	3.9*	-2.7*	u	x	-1	98	101	101	103	100
CCCNC(=O)Cn1sc2nc(C)cc(C)c2c1=O	16*	x	2	60	78	u	78*	0	52*	70*	9.1*	73*	3.9*
O=c1c2ccccc2c(C=NC2CCS(=O)(=O)C2)c(O)n1-c1ccccc1 (configuration not stated)	93	27	8	94	90	91	x	x	x	x	x	x	x
CCN1CCN(C(=O)Cn2nc(-c3ccc(Cl)cc3)ccc2=O)CC1	100	25	40	101	105	171*[activator]	105*	2	104	105	106	104	88
Cc1ccc(S(=O)(=O)Nc2cc(-c3ccccc3)nn2C)cc1Cl	104.5	x	7	102.8	107.0	u	x	x	x	x	x	x	x
CCCNC(=O)c1ccc(CN2CCc3ccccc3C2)cc1	21*	15	1	34*	16*	22*	x	0	98	100	100	98	102
COc1ccccc1NC(=S)N1CCC(C(=O)c2ccc(F)cc2)CC1	103.1	22	5	100.6	101.9	100.9	x	x	x	x	x	x	x
CN(C)S(=O)(=O)c1cc(NC(=O)COC(=O)Cc2ccc(Br)cc2)ccc1Cl	12*	9	2	56*	78	83	78*	-2	99	98	98	100	104
CC(OC(=O)c1ccccc1NS(=O)(=O)c1cccc(N)c1)C(=O)N(C)Cc1ccccc1 (configuration not stated)	12*	8	8	73	91	86	91*	1	100	104	102	102	91
CCOC(=O)N1CCN(C(=O)Cn2nc(-c3ccc(Cl)cc3)ccc2=O)CC1	79	34	12	94	99	98	x	x	x	x	x	x	x
Cc1nc(NCCOc2ccccc2)sc1C(=O)Nc1ccccc1	98	x	8	98	99	u	x	x	x	x	x	x	x
CCOC(=O)C1CCCN(C(=O)Cn2sc3nc(C)cc(C)c3c2=O)C1 (configuration not stated)	17*	18	2	58*	90	95	90*	-1	61*	75*	16*	73*	15*
O=C(CN1CCc2ccccc21)NC(=O)NC1CCCCC1	103	x	9	98	98	u	x	x	x	x	x	x	x
O=S1(=O)CCC(N=Cc2cc(Br)ccc2O)C1 (configuration not stated)	147	35	49*	103	112	151*[activator]	112*	1	104	95	111	98	137
NC(N)=N/N=C/c1ccc(Br)cc1	100	14	11	104	99	101	x	x	x	x	x	x	x
COc1ccccc1-n1cnnc1SCC(=O)c1ccc[nH]1	-34*	29	-4	10.0*	-30*	-11*	x	0	96	96	97	99	85
COc1ccc2c(CC(=O)OCC(=O)c3ccccc3OC)coc2c1	99	12	9	102	99	99	x	x	x	x	x	x	x
